Results filed as inconclusive are left out. Active and inactive are the calls of the source. Rule for the calls: active = hit-call score of the fitted dose curve at least 0.9, where 1 is the maximum; inconclusive = response in the unintended direction; inactive = score below 0.9.
molecular target: human Thyroid Receptor alpha (THRa1), THRA (gene 7067) (UniProt P10827); assay: ATG_THRa1_TRANS: Attagene TRANS-FACTORIAL HepG2 Assay for human Thyroid Receptor alpha (THRa1) (AID 2283014)
Method: ATG_TRANS is a cell-based, multiplexed-readout assay that uses HepG2, a human liver cell line, with measurements taken at 24 hours after chemical dosing in a 24-well plate.ATG_THRa1_TRANS is one of 30 assay component(s) measured or calculated from the ATG_TRANS assay. It is designed to make measurements of mRNA induction, a form of inducible reporter, as detected with fluorescence intensity signals by Reverse transcription polymerase chain reaction (RT-PCR) and Capillary electrophoresis technology.Data from the assay component ATG_THRa1_TRANS was analyzed into 1 assay endpoint. This assay endpoint, ATG_THRa1_TRANS, was analyzed in the positive analysis fitting direction relative to DMSO as the negative control and baseline of activity. Using a type of inducible reporter, measures of mRNA for gain-of-signal activity can be used to understand the reporter gene at the transcription factor-level as they relate to the gene THRA. Furthermore, this assay endpoint can be referred to as a primary readout, because this assay has produced multiple assay endpoints where this one serves a reporter gene function. To generalize the intended target to other relatable targets, this assay endpoint is annotated to the nuclear receptor intended target family, where the subfamily is non-steroidal.
Human liver HepG2 cells are transiently transfected with multiple reporter transcription units (MRTUs) in 6-well plates using FuGene 6 reagent (Roche; 3 ml FuGene/1 mg DNA). The MRTU constructs are regulated by a cis-regulating element (promoter). […] A major difference between the CIS and TRANS system is that in CIS activities of endogenous TFs are measured, whereas the TRANS assay evaluates changes in activities of exogenous, chimeric NR-Gal4 proteins. […] At the end of 24 hour incubation, total RNA was isolated using TriZol reagent (Invitrogen). The isolated RNA is then reverse-transcribed using oligo(dT) primer and Mo-MLV reverse transcriptase (Invitrogen) with DNAse I (Ambion) treatment for 30 min. The one-tenth of the produced cDNA was amplified by PCR using Taq DNA polymerase (Invitrogen) and two reporter sequence-specific primers. The PCR products were fluorescently labeled by primer extension with 6-arboxyfluorescein (6-FAM) 5'-labeled reporter sequence-specific primer (2 min at 95 C, 20 s at 68 C and 10 min at 72 C) and these products were digested with 5U of HpaI (New England Biolabs) for 2h at 37 C. The fragments were purified using Qiaquick PCR columns (Qiagen), analyzed on an ABI 3130xL genetic analyzer (Applied Biosystems) with peak positions identified by using a set of X-rhodamine (ROX)-labeled MapMarker1000 molecular weight standards (BioVentures). The raw capillary electrophoresis data was processed using Attagraph software (Attagene).

Sequence of human Thyroid Receptor alpha (THRa1), THRA (gene 7067) (P10827 whole entry, looked up): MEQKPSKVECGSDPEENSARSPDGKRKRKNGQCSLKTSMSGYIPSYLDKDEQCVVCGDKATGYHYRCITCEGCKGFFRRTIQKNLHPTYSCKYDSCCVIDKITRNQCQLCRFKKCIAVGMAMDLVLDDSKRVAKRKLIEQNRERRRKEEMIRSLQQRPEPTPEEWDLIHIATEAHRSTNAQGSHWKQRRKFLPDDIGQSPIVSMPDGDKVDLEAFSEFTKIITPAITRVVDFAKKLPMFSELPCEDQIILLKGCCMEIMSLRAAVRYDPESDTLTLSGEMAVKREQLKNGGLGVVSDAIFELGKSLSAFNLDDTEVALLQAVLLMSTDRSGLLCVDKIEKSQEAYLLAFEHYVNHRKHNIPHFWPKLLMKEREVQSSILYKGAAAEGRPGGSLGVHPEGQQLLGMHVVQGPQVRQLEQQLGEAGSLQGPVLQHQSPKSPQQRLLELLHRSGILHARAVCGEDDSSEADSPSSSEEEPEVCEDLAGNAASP

| Structure (SMILES) | outcome |
| --- | --- |
| COC(=O)c1ccccc1S(=O)(=O)NC(=O)N(C)c1nc(C)nc(OC)n1 | inactive |
| O=S(=O)(O)C(F)(F)C(F)(F)C(F)(F)C(F)(F)C(F)(F)C(F)(F)C(F)(F)C(F)(F)F | inactive |
| CN1CSC(=S)N(C)C1 | inactive |
| CNC(=O)Oc1cccc(N=CN(C)C)c1 | inactive |
| O=C(NC(=O)c1c(F)cccc1F)Nc1ccc(OC(F)(F)C(F)OC(F)(F)F)c(Cl)c1 (configuration not stated) | inactive |
| Cc1cc(C)nc(NC(=O)NS(=O)(=O)c2ccccc2C(=O)OC2COC2)n1 | inactive |
| CC(C)(C)C(O)/C(=C\c1ccc(Cl)cc1Cl)n1cncn1 (configuration not stated) | inactive |
| CC(C)(C)C(O)C(Oc1ccc(Cl)cc1)n1cncn1 (configuration not stated) | inactive |
| COc1nn(CSP(=S)(OC)OC)c(=O)s1 | inactive |
| CCC(C)(NC(=O)c1cc(Cl)c(C)c(Cl)c1)C(=O)CCl (configuration not stated) | inactive |
| Clc1ccccc1-c1nnc(-c2ccccc2Cl)nn1 | inactive |
| CCCN(CCOc1c(Cl)cc(Cl)cc1Cl)C(=O)n1ccnc1 | inactive |
| C#CCN1C(=O)COc2cc(F)c(N3C(=O)C4=C(CCCC4)C3=O)cc21 | inactive |
| CC1(c2ccc(Oc3ccccc3)cc2)OC(=O)N(Nc2ccccc2)C1=O (configuration not stated) | inactive |
| CC1(C)C(C=C(Cl)Cl)C1C(=O)OC(C#N)c1ccc(F)c(Oc2ccccc2)c1 (configuration not stated) | inactive |
| C[C@H]1[C@H](c2ccc(Cl)cc2)SC(=O)N1C(=O)NC1CCCCC1 | inactive |

| Structure (SMILES) | outcome |
| --- | --- |
| CCC(C)(C)C(=O)OC1=C(c2ccc(Cl)cc2Cl)C(=O)OC12CCCCC2 | inactive |
| CCS(=O)(=O)c1cccnc1S(=O)(=O)NC(=O)Nc1nc(OC)cc(OC)n1 | inactive |
| CC[C@H](C)[C@H]1O[C@]2(C=C[C@@H]1C)C[C@@H]1C[C@@H](C/C=C(\C)[C@@H](O[C@H]3C[C@H](OC)[C@@H](O[C@H]4C[C@H](OC)[C@@H](O)[C@H](C)O4)[C@H](C)O3)[C@@H](C)/C=C/C=C3\CO[C@@H]4[C@H](O)C(C)=C[C@@H](C(=O)O1)[C@]34O)O2 (tested in a mixture with another compound) | inactive |
| CC(C)OC(=O)Nc1cccc(Cl)c1 | inactive |
| O=[N+]([O-])/N=C1\NCCN1Cc1ccc(Cl)nc1 | inactive |
| COC(=O)c1ccccc1S(=O)(=O)NC(=O)Nc1nc(C)nc(OC)n1 | inactive |
| O=[N+]([O-])c1c(Cl)c(Cl)c(Cl)c(Cl)c1Cl | inactive |
| Oc1ccc(Cl)cc1Cc1ccccc1 | inactive |
| CCOCN(C(=O)CCl)c1c(C)cccc1CC | inactive |
| ClC1C(Cl)C(Cl)C(Cl)C(Cl)C1Cl (configuration not stated) | inactive |
| CCOC1Oc2ccc(OS(C)(=O)=O)cc2C1(C)C (configuration not stated) | inactive |
| OCCOc1ccccc1 | inactive |
| Oc1cc(Cl)ccc1Oc1ccc(Cl)cc1Cl | inactive |
| N#Cc1c(Cl)c(Cl)c(Cl)c(C#N)c1Cl | inactive |
| COC(=O)c1ccccc1CS(=O)(=O)NC(=O)Nc1nc(OC)cc(OC)n1 | inactive |
| Cc1[nH]c(=O)n(C(C)(C)C)c(=O)c1Cl | inactive |

From PubChem BioAssay (EPA / NIEHS)
